Compounds with a hit are over-represented: about 2.3% of the library has one in this group of screens.
CHT inh = inhibitors of human choline transporter CHT | CHT-expressing cells, membrane potential dye, choline response; hits give low values | B-score at 10 µM | hit rate 0.86% among 310,000;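 active = B-score over 3 SD under the library average, and starting fluorescence ratio not unusually high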;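 note: choline stimulus applied at its EC90 after an EC20 pre-addition; B-score computed on integrated fluorescence ratio after choline addition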
Target sequence (Q9GZV3 whole entry, looked up): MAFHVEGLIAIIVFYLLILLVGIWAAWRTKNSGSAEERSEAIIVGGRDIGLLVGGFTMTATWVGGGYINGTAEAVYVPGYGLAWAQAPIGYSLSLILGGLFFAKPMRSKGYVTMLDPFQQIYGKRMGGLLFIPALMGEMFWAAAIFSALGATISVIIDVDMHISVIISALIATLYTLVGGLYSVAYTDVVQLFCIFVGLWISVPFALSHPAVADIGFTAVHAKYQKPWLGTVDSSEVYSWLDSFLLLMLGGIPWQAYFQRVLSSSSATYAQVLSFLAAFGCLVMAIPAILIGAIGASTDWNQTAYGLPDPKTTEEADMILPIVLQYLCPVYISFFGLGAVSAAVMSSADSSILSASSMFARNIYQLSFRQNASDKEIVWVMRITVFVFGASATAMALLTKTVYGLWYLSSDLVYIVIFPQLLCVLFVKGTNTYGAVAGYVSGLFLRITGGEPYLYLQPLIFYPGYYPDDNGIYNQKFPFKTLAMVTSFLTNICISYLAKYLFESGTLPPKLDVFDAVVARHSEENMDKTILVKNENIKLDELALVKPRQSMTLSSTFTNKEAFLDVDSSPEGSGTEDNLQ
TMEM16A act = activators or potentiators of mouse TMEM16A chloride channel. hit rate 0.3% among 340,000. B-score at 10 µM. HEK293 TMEM16A/YFP-H148Q/I152L, iodide quench fluorescence; hits give low values. Q8BHY3;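 active = fluorescence-ratio B-score plate-corrected deviation score at least 3 library SD below zero, with starting fluorescence score within 5 deviations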;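 note: channel opened by trigger with iodide after compound preincubation; score built on the fluorescence ratio of max minus min over baseline; more negative score means more quench and so TMEM16A activation or potentiation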
CHT allo act = human CHT allosteric activation; Q9GZV3; B-score at 10 µM; CHT-expressing cells, membrane potential dye, choline EC20; hits give high values; LV-AA mutant CHT in HEK293 cells; hit rate 0.49% among 310,000;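 active = initial fluorescence not abnormally high and integrated response B-score, plate-corrected, over 3 SD above library mean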
ANO1 block = mouse TMEM16A channel inhibition, primary screen; Q8BHY3; HEK293 TMEM16A/YFP iodide influx fluorescence, ionomycin; normalized B-score (activity score, 25-100; higher = stronger inhibition) at 10 µM; hit rate 1.2% among 310,000;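 active = ratio plate-corrected score three or more library SD toward inhibition, starting fluorescence score within five deviations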;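 note: score derived from kinetic fluorescence span divided by baseline fluorescence per well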
TMEM16A reconf = reconfirmed blocker of mouse TMEM16A calcium-activated chloride channel. shares compounds with ANO1 block. HEK293 TMEM16A/YFP-H148Q, iodide quench fluorescence; ionomycin added to raise cell calcium. inhibition, % at 10 µM. hit rate 39% among 2,300. AID 652189;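 active = mean duplicate percent inhibition, scaled so buffer wells are 0 and the reference blocker 100, over three buffer SD above buffer mean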
TMEM16A Ca cntr = calcium mobilization counter-screen hit for TMEM16A inhibitor series | shares compounds with ANO1 block | TMEM16A/YFP HEK293, Fluo4 calcium mobilization | calcium response (% of ionomycin), % at 10 µM | hit rate 2% among 2,300 | AID 652231;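 active = duplicate-averaged calcium signal over 20% of the ionomycin maximum, relative to buffer baseline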;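 note: each well's signal is peak minus trough fluorescence divided by its pre-addition baseline; 0% = buffer wells and 100% = ionomycin wells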
Parental YFP cnt = acts in parental YFP-HEK293 cells lacking TMEM16A, counter-screen; iodide YFP quench, ionomycin; AID 652233; shares compounds with ANO1 block; 2,300 tested, under 10 active; YFP ratio F(max-min)/F0 at 10 µM;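 active = yellow fluorescent protein signal ratio exceeding the buffer control mean by over 5 SD of those controls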;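 note: ratio is mean of duplicate wells from kinetic YFP trace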
ClC-1 inh = selectivity of TMEM16A inhibitors: inhibition of rat ClC-1 chloride channel; shares compounds with ANO1 block; CHO ClC-1-YFP, iodide influx fluorescence quench; iodide control reads 0, buffer control 100; ratio percent, % at 10 µM; 2,300 tested, under 10 active;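 active = duplicate-mean ratio percent above the mean of iodide-only control wells, which defines zero, plus 5 of their SD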;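 note: higher percent means stronger block of ClC-1 iodide influx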
Active calls of the source: *; i = inactive; . = not tested or not shown.

SMILES | CHT inh | TMEM16A act | CHT allo act | ANO1 block | TMEM16A reconf | TMEM16A Ca cntr | Parental YFP cnt | ClC-1 inh
CC1(C(=O)OCC(=O)Nc2cc(S(=O)(=O)N3CCOCC3)ccc2Cl)CC1(Cl)Cl (stereo not given) | . | i | . | . | . | . | . | .
N#Cc1ccccc1COC(=O)c1cccc(S(=O)(=O)N2CCCC2)c1 | . | i | . | . | . | . | . | .
Cc1ccc(S(=O)(=O)N2CCCCC2C(=O)Nc2ccc(N(C)C)cc2)cc1 (stereo not given) | . | i | . | . | . | . | . | .
CNc1oc(/C=C/c2cccc(OC)c2)nc1C#N | i | i | i | i | . | . | . | .
CC1CCCN(S(=O)(=O)c2ccc(C(=O)Nc3nnc(-c4ccccc4Cl)o3)cc2)C1 (stereo not given) | i | i | i | 100* | 22%* | i | -0.85 | -8
CCc1ccc(NC(=S)N(Cc2ccccc2)Cc2ccccn2)cc1 | i | i | i | 25* | i | i | -1.2 | -8
CCC(Oc1ccccc1OC)C(=O)Nc1ccc2c(c1)OCO2 (stereo not given) | i | i | i | i | . | . | . | .
COc1ccc(-c2cnc(SCC(=O)Nc3ccc4c(c3)OCO4)n2Cc2ccco2)cc1 | . | i | . | . | . | . | . | .
COc1ccc(N2CCN(C(=O)c3cc4c(s3)CCCCC4)CC2)cc1 | . | i | . | . | . | . | . | .
Cn1cccc1C1C=C(c2ccc(C(C)(C)C)cc2)Nc2ncnn21 (stereo not given) | i | i | i | 100* | 50%* | i | -0.85 | -8
CCc1nc(NCc2ccc3c(c2)OCO3)c2oc3ccccc3c2n1 | i | i | i | i | . | . | . | .
CN1/C(=C/c2cc[n+](C)c3ccccc23)C=Cc2ccccc21 | . | i | . | . | . | . | . | .
CC(=O)OC1CC(C)N(C(=O)c2ccccc2)c2ccc(C)cc21 (stereo not given) | i | i | i | 100* | i | i | -1.1 | -5
Nc1cc(=O)[nH]c(SCc2cccc3ccccc23)n1 | i | i | i | i | . | . | . | .
CCN(C(=S)NCc1ccccc1)c1cccc2ccccc12 | i | i | i | 25* | i | i | -1.2 | -8
O=C(O)C1(Nc2ccc([N+](=O)[O-])cc2[N+](=O)[O-])CCCC1 | . | i | . | . | . | . | . | .
COc1ccc(N=Cc2c(O)ccc3ccccc23)cc1 | i | i | i | i | i | i | -0.51 | 4
c1ccc(Nc2nc(NCC3CCCO3)c3ccccc3n2)cc1 (stereo not given) | i | i | i | 100* | i | i | -1.1 | -14
COc1ccc(S(=O)(=O)N2CCCCCC2)cc1C(=O)N(C)CC(=O)Nc1ccccc1C(F)(F)F | . | i | . | . | . | . | . | .
CCCCOc1ccc(C(=O)N2CC(C)OC(C)C2)cc1 (stereo not given) | i | i | i | i | i | i | -1 | -5
COC(=O)CSc1nc(C)cc(Oc2ccccc2)n1 | i | i | i | i | . | . | . | .
Cc1noc(C)c1COC(=O)c1cccc(S(=O)(=O)N2c3ccccc3CC2C)c1 (stereo not given) | i | i | i | 100* | 25%* | i | -1 | -18
COc1ccc(Br)cc1/C(C)=N/NC1=NCCN1 | i | i | i | 100* | 20%* | i | -0.86 | -10
CCOc1ccc(S(=O)(=O)N2CCC(C(=O)N3CCCC3)CC2)cc1C | i | i | i | i | . | . | . | .
CCOC(=O)C1CCCN(S(=O)(=O)c2ccc3c(c2)CC(C)N3C(=O)C2CC2)C1 (stereo not given) | i | i | i | i | . | . | . | .
SMILES | CHT inh | TMEM16A act | CHT allo act | ANO1 block | TMEM16A reconf | TMEM16A Ca cntr | Parental YFP cnt | ClC-1 inh
O=C1NC(=O)/C(=C/c2ccccc2Oc2ccc(Cl)cc2)S1 | i | i | i | i | . | . | . | .
Cc1csc2ncnc(N3CCN(C(=O)Nc4ccc(OC(F)(F)F)cc4)CC3)c12 | i | i | i | 100* | 16%* | i | -1.5 | -12
CCOC(=O)[C@H]1[C@H]2COc3ccc(Br)cc3[C@@H]2N2C(=O)c3c(C)cc(C)cc3NC(=O)[C@@]12C | . | i | . | . | . | . | . | .
Cc1csc(NC(=O)COc2ccc3c(c2)CCC3)n1 | . | i | . | . | . | . | . | .
Cc1cc(C)c(C(=O)OCc2csc(CC(=O)Nc3ccccc3C)n2)c(C)c1 | i | i | i | 25* | i | i | -1.1 | -13
CCOC(=O)C1=CNS(=O)(=O)NC1c1ccc(C(=O)OC)cc1 (stereo not given) | . | i | . | . | . | . | . | .
NC(=O)c1ccccc1NC(=O)CCn1c(=S)oc2ccccc21 | i | i | i | i | . | . | . | .
O=C1CC(c2ccccc2)c2ccc(O)cc2O1 (stereo not given) | i | i | i | 25* | i | i | -1.1 | 7
Cc1cc2oc(=O)cc(Cn3ccnc3)c2cc1Cl | i | i | i | i | . | . | . | .
Cc1ccc(N2CCN(CC(O)COC3CCCCC3)CC2)cc1 (stereo not given) | i | i | i | 25* | i | i | -1.4 | -5
COc1ccc(CN(C)C(=O)c2ccc(COc3ccccc3)cc2)c(OC)c1 | i | i | i | 25* | i | i | -1.1 | -5
Cc1nc(C(F)(F)F)c(C(=O)NC(=O)Nc2ccc(OC(F)(F)F)cc2)s1 | i | i | i | 100* | i | i | -1.1 | 4
Cc1ccnc(Nc2nc(-c3ccc(F)cc3)cs2)c1 | i | i | i | 100* | i | i | -1.1 | -2
CCCCn1c(N)c(N(CC)C(=O)CN2C(=O)NC(C)(c3ccccc3)C2=O)c(=O)[nH]c1=O (stereo not given) | i | i | i | i | . | . | . | .
CN1CCCC1CCNc1ccc2sc3ccccc3c(=O)c2c1 (stereo not given) | i | i | i | i | i | i | -0.73 | 6
CCN(CC)S(=O)(=O)c1cccc(NC(=O)COC(=O)c2cccs2)c1 | i | i | i | 25* | i | i | -0.95 | -6
CN1c2ccsc2C(O)=C(C(=O)Nc2ccccc2)S1(=O)=O | i | i | i | i | . | . | . | .
CCC1c2ccc(C)n2CCN1C(=O)Nc1ccccc1C(=O)OC (stereo not given) | i | i | i | i | i | i | -1.1 | -14

Compound activity (PubChem BioAssay)
